In PubChem BioAssay AID651814 (National Center for Advancing Translational Sciences (NCATS), 2012):
Where “and” joins values, the source holds several entries; their conditions need not be identical. Equal entries are not always repeated. In all, about 2,100 compounds went through this assay and about 590 (28%) were called active. Roughly 42% stayed inconclusive and do not appear here. Some of the results follow. A number with no mark means an inactive call. The call rests on the fitted dose curve; in most records, active means well fitted inhibition curve with a large enough effect; inconclusive means small, poorly fitted or top-dose-only effect; inactive means flat fitted curve, though single readings scatter.

target: DNA dC->dU-editing enzyme APOBEC-3F (Homo sapiens) (UniProt Q8IUX4); test: qHTS for inhibitors of Vif-A3F interactions: Cherry picks; conditions: HeLa A3F-eYFP + Vif (tagged APOBEC3F with the HIV-1 protein that degrades it), eYFP fluorescence, 24 h; further: nearly all actives have a fitted effect of over 70% in size;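 on max response: % of control where 0% means no effect; active compounds raise eYFP fluorescence by blocking Vif-driven A3F loss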
Summary of the method: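 HeLa cells stably expressing A3F-eYFP plus Vif, cultured overnight, then exposed to compounds at several concentrations for 24 h at 37 deg C. Reduced Vif-driven degradation read as rising eYFP fluorescence (488 nm ex/500-530 nm em) by laser-scanning cytometry; MG132 as positive control.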
Potency means the concentration at half of the fitted maximal effect.

Chain of DNA dC->dU-editing enzyme APOBEC-3F (Homo sapiens) (Q8IUX4 whole entry, looked up): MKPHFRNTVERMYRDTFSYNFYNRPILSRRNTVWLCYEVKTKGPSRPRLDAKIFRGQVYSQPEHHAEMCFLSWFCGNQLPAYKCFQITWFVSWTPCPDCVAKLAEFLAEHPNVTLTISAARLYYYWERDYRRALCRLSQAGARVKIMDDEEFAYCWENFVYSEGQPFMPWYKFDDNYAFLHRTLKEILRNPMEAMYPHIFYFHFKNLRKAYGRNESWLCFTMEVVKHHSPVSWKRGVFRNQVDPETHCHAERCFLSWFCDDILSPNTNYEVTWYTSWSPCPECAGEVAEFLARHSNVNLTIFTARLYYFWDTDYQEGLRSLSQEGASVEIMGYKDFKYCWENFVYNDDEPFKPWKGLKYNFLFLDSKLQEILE

Row | SMILES | max response [%] | Potency
1 | Cc1cc(/C=C2\NC(=S)N(C)C2=O)ccc1N1CCCC1 | – | 12.5 µM (active)
2 | Cc1cc(C(F)(F)F)c(C#N)c(SCC(=O)Nc2nc3ccccc3s2)n1 | – | 20.6 µM (active)
3 | COc1ccccc1/C=C/C=N/n1c(-c2ccc(C)cc2)n[nH]c1=S | -22 | –
4 | CC1(C)CC(=O)C(C=Nc2cc(C(=O)c3ccccc3)ccc2N)=C(O)C1 | -20.7 | –
5 | Cc1ccc2nc(/C(C#N)=C/c3ccc(-c4ccc(C(=O)OC(C)C)cc4)o3)[nH]c2c1 | – | 2.06 µM (active)
6 | Cc1cc(C)n(S(=O)(=O)/C=C/c2ccccc2)n1 | -7.92 | –
7 | CN(C)c1ccc(/C=N/NC(=O)c2cc(-c3ccc4c(c3)OCO4)n[nH]2)cc1 | – | 17.7 µM (active)
8 | O=c1[nH]c2cc(Br)cnc2nc1/C=C(\O)c1ccc(F)cc1 | – | 13 µM (active)
9 | Nc1ccc2nc(-c3ccccc3)c(-c3ccccc3)nc2c1 | -17.1 | –
10 | Fc1ccc(CNc2nc3ccc(Cl)cc3n3nnnc23)cc1 | -20.9 | –
11 | Cc1ccnc(N/C=C(\C#N)c2nc(-c3cccc(Br)c3)cs2)c1 | – | 11.2 µM (active)
12 | Cc1ccc(-c2cn3nc(-c4ccccc4)c(-c4ccccc4)nc3n2)cc1 | – | 18.4 µM (active)
13 | O=C(NC(=S)Nc1c(Cl)cc(Cl)cc1Cl)c1ccccc1 | -0.292 | –
14 | CC1(C)CCN2CCC(C)(C)c3c(O)ccc1c32 | – | 14 µM (active)
15 | CCc1sc(-c2cc3ccc(O)cc3oc2=O)nc1-c1ccc(C)cc1 | – | 4.11 µM (active)
16 | CCN1CCc2nc3sc(C(=O)c4ccccc4)c(N)c3cc2C1 | – | 16.4 µM (active)
17 | CCc1c(C)nc(SCC(=O)c2cccs2)c(C#N)c1C | 0.208 | –
18 | S=C(Nc1ccccc1)N1CCn2c1nc1ccccc12 | -7.52 | –
19 | Cc1ccccc1C1CC(c2cccs2)=NN1S(C)(=O)=O (stereo not given) | -5.18 | –
20 | O=C1/C(=C\c2ccc(O)cc2)SC(=S)N1Cc1ccccc1 | -2.14 | –
21 | Cc1cccc2[nH]cc(/C=C3/C=Nc4ccccc43)c12 | – | 23.1 µM (active)
22 | CCOC(=O)N1CCC(Nc2nc3ccccc3n3nnnc23)CC1 | -9.96 | –
23 | C[C@@H]1O[C@@H](O[C@@H]2C(=O)c3c(O)cc(O)cc3O[C@H]2c2ccc(O)c(O)c2)[C@H](O)[C@H](O)[C@H]1O | 2.1 | –

Row | SMILES | max response [%] | Potency
24 | CC(=O)Nc1cccc(-c2ccnc3c2CC(C(=O)Nc2ccc(Cl)cc2)O3)c1 (stereo not given) | -18.1 | –
25 | CCCCN1C(=O)/C(=C/C=C2/CC(C)(C)CN2C)SC1=S | – | 3.96 µM (active)
26 | CCOC(=O)/C=c1/s/c(=C\c2c(OC)ccc3ccccc23)c(=O)n1CC(=O)NCC1CCCO1 (stereo not given) | – | 11.2 µM (active)
27 | CCOC(=O)c1c(CN(CC)CC)n(-c2ccccc2)c2ccc(O)cc12 | 0.203 | –
28 | COC(=O)c1sc2cc([N+](=O)[O-])cc(SCC(C)C)c2c1N | – | 13 µM (active)
29 | CCC(=O)Nc1nonc1-c1nc2ccccc2n1Cc1ccccc1 | -26.4 | –
30 | CCCCN1C(=O)c2cccc3cc(O)cc(c23)C1=O | -4.14 | –
31 | Nc1nc2n[nH]nc2c(=O)[nH]1 | – | 6.51 µM (active) and 3.53 µM (active)
32 | O=C(NCc1ccco1)C1Cc2c(-c3cccc(F)c3)ccnc2O1 (stereo not given) | -27.2 | –
33 | COc1ccccc1N1CCN(C(=O)c2ccc3ncsc3c2)CC1 | -21 | –
34 | CN1/C(=C\C=C(/C#N)C(=O)Nc2ccc(Cl)cc2)C(C)(C)c2ccccc21 | – | 3.14 µM (active)
35 | COc1cc(/C=C2\C(=N)N3N=C(S(C)(=O)=O)SC3=NC2=O)ccc1OC(=O)c1ccco1 | 3.53 | –
36 | C=CCN1C(=O)/C(=C2/Sc3ccc(OC)cc3N2C)SC1=Nc1cccc(O)c1 | – | 20.6 µM (active)
37 | CCCCn1c(N)c(N(Cc2ccccc2OC)C(=O)c2ccc([N+](=O)[O-])s2)c(=O)[nH]c1=O | -9.57 | –
38 | Cn1cccc1/C=C1\SC(=Nc2cccc(O)c2)NC1=O | – | 15.8 µM (active)
39 | S=C(Nc1cccc2ccccc12)NN1CCCCCC1 | 0.0404 | –
40 | CCN(CC)c1ccc2cc(-c3nc(-c4cc(OC)c(OC)c(OC)c4)no3)c(=O)oc2c1 | – | 0.366 µM (active)
41 | O=c1c2ccccc2sc2ccc(NCCCN3CCOCC3)cc12 | – | 20.6 µM (active)
42 | CCN(CC)c1ccc2cc(-c3nc(-c4ccc(Cl)cc4Cl)cs3)c(=O)oc2c1 | -3.92 | –
43 | CCOc1ncccc1C(=O)OCc1ccc(C(=O)OC)cc1 | -26.7 | –
44 | Cc1onc(-c2c(F)cccc2Cl)c1C(=O)O/N=C(\N)c1ccc([N+](=O)[O-])o1 | -3.32 | –
45 | CCOC(=O)/C(=C/C1=CC(=C/N(C)C)/C(=O)O1)C(C)=O | -9.79 | –
